High-throughput results as filed in PubChem BioAssay.
Sampled rows, rich in hits. Any-hit rate of the full collection: about 5.9%.
Coupling enz: inhibits coupling enzyme system, counter-screen for aldolase hits; activity change, negative = inhibition, % at 58.2 µM, hits read low; coupling enzyme system counterscreen, AmpLite Red fluorescence; AID 2472; actives 0.67% (n = 290,000); in the data active = activity change below about -30%
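Counterscreen of the coupled detection system alone, without aldolase: glyceraldehyde-3-phosphate coupling enzymes plus AmpLite Red readout. Compounds at 57.5 uM final, 10 min RT preincubation, 20 min RT reaction, fluorescence 525/598 nm.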
GALK inhibitor: inhibitors of human galactokinase; P51570; Purified GALK, Kinase-Glo residual ATP luminescence; Potency, µM (doses to about 57.5 µM), hits mostly inhibitors; actives 0.007% (n = 270,000); AID 1868
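Quantitative HTS: GALK 5 nM, ATP 35 uM, galactose 100 uM, 1 h room temperature, then luciferase-based ATP detection.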
TrxR1 substrate: rat thioredoxin reductase 1 substrate activity. O89049. purified TrxR1 substrate turnover, NADPH consumption readout. Potency, µM (top dose mostly 114 µM). actives 0.01% (n = 390,000); also: nearly all actives have a fitted effect of over 50% in size
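Rat TrxR1, dispensed at 90 nM, was prereduced with 400 uM NADPH (final) for 5 min at ~22 deg C, then incubated with compound 15 min before 400 uM selenite. A first-read NADPH fluorescence drop versus no-compound background flagged substrates.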
TrxR1 inh: blocks rat thioredoxin reductase 1. O89049. recombinant rTrxR1, NADPH fluorescence consumption, selenite substrate. Potency, µM (top dose mostly 114 µM), most hits filed as inhibitors. actives 1% (n = 390,000). AID 588453; also: nearly all actives have a fitted effect of over 65% in size
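Rat TrxR1 (90 nM in the dispensed reagent) was pre-reduced with 400 uM NADPH for 5 min at room temperature, then incubated with compound for 15 min. After 400 uM selenite was added, NADPH fluorescence (Ex 340/Em 450 nm) was followed for 8 min.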
RORgamma inh: ROR gamma (mouse) transcription inhibition; P51450; actives 5.4% (n = 310,000); Drosophila S2 Gal4-RORgamma UAS-luciferase reporter, 20 h; Potency, µM (highest dose often 53.6 µM), most hits filed as inhibitors; AID 2551; also: nearly all actives have a fitted effect of over 60% in size
Target sequence (P51450 whole entry, looked up, the tested form may be a part): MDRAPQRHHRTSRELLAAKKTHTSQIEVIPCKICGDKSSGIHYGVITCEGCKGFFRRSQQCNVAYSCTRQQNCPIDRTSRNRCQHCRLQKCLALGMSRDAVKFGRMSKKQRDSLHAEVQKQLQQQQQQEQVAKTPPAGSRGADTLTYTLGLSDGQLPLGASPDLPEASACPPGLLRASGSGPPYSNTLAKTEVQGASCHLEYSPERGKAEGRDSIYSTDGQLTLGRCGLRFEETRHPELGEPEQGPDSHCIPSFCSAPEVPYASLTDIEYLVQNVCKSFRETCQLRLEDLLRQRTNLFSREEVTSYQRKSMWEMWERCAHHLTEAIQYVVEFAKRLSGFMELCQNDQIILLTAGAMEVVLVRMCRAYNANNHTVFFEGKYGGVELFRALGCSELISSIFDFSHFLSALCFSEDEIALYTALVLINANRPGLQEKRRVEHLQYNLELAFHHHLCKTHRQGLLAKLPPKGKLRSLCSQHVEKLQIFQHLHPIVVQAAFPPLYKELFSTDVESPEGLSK
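Stable Schneider cell line, Gal4 DNA-binding domain fused to ROR gamma, UAS-luciferase. Cmpd 1 hr RT → CuSO4 700 uM final → 20 hr RT → luciferase reagent 10 min → luminescence.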
VP16 counter: inhibits Gal4-VP16 luciferase reporter, ROR gamma counter-screen; Drosophila S2 Gal4-VP16 UAS-luciferase, luminescence, 20 h; Potency, µM (series often up to 53.6 µM), actives largely listed as inhibitors; actives 3.5% (n = 310,000);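 also: Gal4-VP16 expression switched on by copper sulfate through the metallothionein promoter; nearly all actives have a fitted effect of over 50% in size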
Large screens that a line does not name were inactive. Unless noted, calls follow the shape of the dose curve; as a rule, active = well fitted curve in the direction sought with a large enough effect; inconclusive = small, poorly fitted or top-dose-only effect, or another doubt; inactive = no such curve, though single readings can be large; an effect the other way counts as inactive or inconclusive.

N#C/C(=C(/O)c1ccc(Cl)cc1)c1nc2ccccc2[nH]1	none
O=C(NCC(=O)N1CCN(C/C=C/c2ccccc2)CC1)c1ccc(Br)cc1	none (no result: Coupling enz, GALK inhibitor, RORgamma inh, VP16 counter)
Cc1c(NC(=S)NC(=O)Cc2ccccc2)cccc1C(=O)O	none
Cc1cc2c(=Cc3ccc(N(C)C)cc3)c3ccccc3n2[n+]1C	none (no result: Coupling enz, GALK inhibitor, RORgamma inh, VP16 counter)
C/C(=N\NC(=S)NCc1ccccc1)c1ccc(Cl)s1	RORgamma inh 1.41µM, VP16 counter 8.91µM
COc1cc(/C=C2/C(=O)ON=C2c2ccccc2)ccc1O	TrxR1 inh 13µM
O=c1[nH]nc(-c2ccc([N+](=O)[O-])o2)c(=O)[nH]1	TrxR1 inh 12.6µM (no result: Coupling enz, GALK inhibitor, RORgamma inh, VP16 counter)
CCOc1ccc(C(=O)NC(=S)Nc2cccnc2)cc1[N+](=O)[O-]	RORgamma inh 14.1µM
C#CCOc1c(/C=C\c2nc(O)c([N+](=O)[O-])c(=O)[nH]2)cc(Br)cc1OC	TrxR1 inh inconclusive
O=[N+]([O-])c1cc2c(cc1/C=N/Nc1nc(N3CCCC3)nc(N3CCCC3)n1)OCO2	none
CCOC(=O)C1=C(COC(=O)c2ccc([N+](=O)[O-])o2)NC(=O)NC1C (stereo not drawn)	TrxR1 inh 28µM (no result: Coupling enz, GALK inhibitor, RORgamma inh, VP16 counter)
Cc1ccn2cc(-c3ccc(Br)cc3)nc2c1	RORgamma inh 8.9µM, VP16 counter inconclusive
COc1ccc(NC(=S)Nc2ccccn2)c(OC)c1	RORgamma inh 1.3µM
COc1ccccc1COc1ccc2c(C)c(CCC(=O)O)c(=O)oc2c1C	RORgamma inh 7.94µM, VP16 counter inconclusive
C=CC[n+]1ccnc2ccccc21	none (no result: Coupling enz, GALK inhibitor, RORgamma inh, VP16 counter)
O=C(c1cccnc1)N1CCN(Cc2cccc(F)c2)CC1	none
COCCNC(=O)c1onc(CSc2nc3ccccc3[nH]2)c1C(=O)NCCOC	none (no result: GALK inhibitor)
Cc1ccc(NS(=O)(=O)c2cc(N)ccc2Cl)c(C)c1	Coupling enz -33, VP16 counter inconclusive
O=S(=O)(O)c1ccc(N=NNc2ccc(Br)cc2)cc1	none
O=C(CCn1c(=O)c2ccccc2n(CC(=O)NCCC2=CCCCC2)c1=O)NCc1ccco1	none
C/C(=N\NC(=O)c1cccc([N+](=O)[O-])c1)c1ccncc1	none
CNC(=O)NC(=S)NC(=O)c1ccc(OC)cc1	RORgamma inh 11.2µM
CCCn1c2ccc(C)cc2c2nnc(SCCN3CCCCC3)nc21	none
COC(C(C)/C=C/CC(=O)OCCCc1ccccc1)C1CCCCC1 (stereo not drawn)	none (no result: GALK inhibitor, TrxR1 substrate, TrxR1 inh)
CCN(CC)S(=O)(=O)c1ccc(N2CCCC2)c(C(=O)OCC(=O)Nc2cc(C)on2)c1	none
COc1ccc(CCN(Cc2ccccn2)C(=S)Nc2ccc(C)cc2)cc1OC	RORgamma inh inconclusive
O=C1C2C3C=CC(CC3)C2C(=O)N1c1ccc(F)cc1 (stereo not drawn)	none
COc1ccc(C(=O)Nc2nnc(SCC(=O)NC3CCCC3)s2)c(OC)c1	RORgamma inh 3.16µM, VP16 counter inconclusive
O=C(CCC(=O)OCC(=O)c1cccc([N+](=O)[O-])c1)NC1CCCCC1	none
CC1CCCC2(C1)NC(=S)N(c1ccccc1)N2 (stereo not drawn)	RORgamma inh 13µM
COc1ccc(-n2c(=S)[nH]c3cc(C(=O)N(C)Cc4ccccc4)ccc3c2=O)cc1	RORgamma inh 7.9µM, VP16 counter inconclusive
OC(CNCc1ccccc1F)(c1ccc(F)cc1)c1ccc(F)cc1	RORgamma inh 7.9µM, VP16 counter inconclusive
C/C(=N\NC(=S)NCc1ccccc1)c1ccc(Br)cc1	RORgamma inh 0.28µM, VP16 counter 0.5µM
O=C(NC(=S)Nc1nc2ccc(F)cc2s1)c1ccco1	RORgamma inh 0.79µM, VP16 counter 1.8µM
CSc1nc(-c2ccccc2)nc(SC)c1C(C)=O	none
CCOCCCn1c(=S)[nH]c2cc3c(cc2c1=O)OCO3	RORgamma inh 2.5µM, VP16 counter 2.5µM
O=C(/C=C/c1ccco1)Nc1nc(-c2ccccn2)cs1	TrxR1 inh 14.1µM, RORgamma inh 2.82µM, VP16 counter 11.2µM
O=C(O)C1Nc2c(O)cc(Cl)c([N+](=O)[O-])c2C2C=CCC12 (stereo not drawn)	TrxR1 inh 14µM, RORgamma inh 10µM
CC(=O)c1c(NC(=O)c2ccccc2)[nH]c(-c2ccccc2)nc1=S	TrxR1 inh inconclusive, RORgamma inh 3.2µM, VP16 counter 8.9µM
Cc1cc(C)cc(NC(=S)Nc2ccc(Cl)c(Cl)c2)c1	RORgamma inh 10µM, VP16 counter inconclusive
COc1cccc(-c2coc3c(C)c4oc(=O)c(CCC(=O)O)c(C)c4cc23)c1	none
Cc1cccc(-n2c(O)c(/C=N/NC(=O)c3ccccc3Cl)c3ccccc3c2=O)n1	RORgamma inh 6.31µM, VP16 counter 4.47µM
COc1ccccc1CNC(=O)COc1ccc(Br)c(C)c1	none
Cc1cc2nc(C)c(=O)n(C)c2cc1C	none
Cc1cc(N2CCOCC2)nc2ccc(NC(=S)N3CCN(c4ccccc4)CC3)cc12	RORgamma inh inconclusive
COc1ccc2oc(=O)c(C(=O)NCc3cccnc3)cc2c1	none
COc1ccc(NC(=S)Nc2ccccc2OC)c(OC)c1	none
O=C(Cc1ccccc1)Nc1nc2ccccc2[nH]1	RORgamma inh 13µM, VP16 counter 16µM
COCCN1Cc2cccc(C(=O)NCCc3ccccc3)c2C1=O	none (no result: GALK inhibitor)
COC1(OC)N=C(N)C2(C#N)C(c3ccc(F)cc3)C12C#N (stereo not drawn)	none
CCOC(=O)c1c(C)[nH]c(C)c1S(=O)(=O)NCCN1CCN(c2cc(Cl)ccc2C)CC1	TrxR1 inh inconclusive
COc1cccc(/C=N/NC(=O)c2cc3cc([N+](=O)[O-])ccc3s2)c1O	RORgamma inh 1.4µM, VP16 counter 2.5µM
O=C(NC(=S)N1CCN(c2ccccn2)CC1)c1ccccc1	RORgamma inh 2.24µM, VP16 counter 4.47µM (no result: GALK inhibitor)
Cc1cnc(C(=O)NCCc2ccc(Cl)cc2)cn1	none (no result: Coupling enz)
CC(C)c1cc(-c2cc(-c3ccc(Cl)cc3)on2)nc(NC2CCCC2)n1	none
